According to PubChem BioAssay AID652257 (The Scripps Research Institute Molecular Screening Center, 2013):
Several values for one entry are separate records, joined by “and”; a condition that tells them apart may be missing. Equal values may be shown once. Among all 370,000 compounds or so, about 4,800 (1.3%) were called active.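 The calls were made as follows: active = inhibition above about 21% made by adding two undisclosed values (limit read from the data); inactive = the rest.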 Shown is part of a subset that was picked to be rich in actives.

Target: Protein arginine N-methyltransferase 1 (Homo sapiens) (UniProt Q99873)
Sequence (Q99873 whole entry, looked up): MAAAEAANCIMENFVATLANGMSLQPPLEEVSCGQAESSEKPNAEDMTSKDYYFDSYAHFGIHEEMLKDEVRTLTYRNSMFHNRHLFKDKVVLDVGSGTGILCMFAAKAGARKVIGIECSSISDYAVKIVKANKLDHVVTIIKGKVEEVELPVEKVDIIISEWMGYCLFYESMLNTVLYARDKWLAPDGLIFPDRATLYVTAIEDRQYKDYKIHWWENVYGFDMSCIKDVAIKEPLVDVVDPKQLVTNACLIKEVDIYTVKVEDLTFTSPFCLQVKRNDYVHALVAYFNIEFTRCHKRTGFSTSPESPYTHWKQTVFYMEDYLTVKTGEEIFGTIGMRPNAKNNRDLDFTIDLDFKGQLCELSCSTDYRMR
Assay: human PRMT1 activity-probe blockers – biochemical, fluorescence polarization, primary screen (AID 652257)
Details: recombinant PRMT1, activity-based probe fluorescence polarization; at 2.79 µM; active compounds read high

Row | SMILES | inhibition
1 | C=CCN1C(C(=O)OC)CN(Cc2cn(Cc3ccccc3)nn2)CCS1(=O)=O (configuration not stated) | -1.05% (inactive)
2 | O=C(O)C(CCc1ccccn1)c1ccccc1 (configuration not stated) | 0.25% (inactive)
3 | Cc1nc2ccc(S(=O)(=O)NCC(=O)NCCN3CCCCC3C)cc2s1 (configuration not stated) | -0.17% (inactive)
4 | Cc1c(NS(=O)(=O)c2cccc(C(=O)Nc3ccc(SC(F)F)cc3)c2)c(=O)n(-c2ccccc2)n1C | 21.1% (active)
5 | COc1cc(Cl)cc(C2NC(=O)NC(C)=C2C(=O)NCc2ccccc2)c1O (configuration not stated) | 0.85% (inactive)
6 | CCCCOCCCNC(=O)C[C@H]1C[C@@]2(C(=O)OC)C(=C[C@H](C(C)(C)C)O[C@@H]2C)N(CCc2ccc(OC)c(OC)c2)C1=O | -3.25% (inactive)
7 | C=CCN1C(=O)[C@H](CC(=O)NCCCN2CCCC2=O)[C@@]2(C(=O)OCC)CCCC=C12 | 0.15% (inactive)
8 | Cc1cccc(N2CCN(C(=O)c3cc4c(=O)[nH]c5ccccc5c4n3C)CC2)c1C | -1.76% (inactive)
9 | Cc1ccc(-n2c(SCC(=O)Nc3ccc(S(=O)(=O)Nc4nccs4)cc3)nnc2-c2ccncc2)cc1 | -1.23% (inactive)
10 | CCO/C([O-])=N/c1c[n+](N2CCOCC2)no1 | -1.72% (inactive) and 4.84% (inactive)
11 | c1ccc(CSc2ncnc3c2sc2nc(N4CCOCC4)c4c(c23)CCCC4)cc1 | -1.26% (inactive)
12 | Cc1cc(/C=N/Nc2ccc([N+](=O)[O-])cn2)c(C)n1-c1cccc(C(=O)O)c1 | 23.6% (active)
13 | O=C(NCCc1c[nH]c2ccccc12)OCc1cn(-c2c(F)cccc2F)nn1 | 0.52% (inactive)
14 | CC(=O)c1ccc(N2CCN(CC(=O)Nc3ccccc3N3CCOCC3)CC2)cc1 | -1.3% (inactive)
15 | Cn1c(C(=O)NCCCN2CCCCC2)cc2sccc21 | -0.77% (inactive)
16 | CC1(C(=O)NCc2ccc3c(c2)OCO3)CCN1C(=O)Cc1cccs1 (configuration not stated) | 0.09% (inactive)
17 | COc1ccc(-n2c(SCC(=O)NC3CCCC3)nnc2-c2ccncc2)cc1 | 4.19% (inactive)
18 | Cc1cccc(N2CCC(NCc3c(C(=O)N4CCCCC4)nc4c(C)cccn34)CC2)c1 | 7.11% (inactive)
19 | Cc1ccc(NC(=O)CCC(=O)c2ccc(Br)cc2)cc1 | -1.58% (inactive)

Row | SMILES | inhibition
20 | O=C(CSc1nc2nccnc2c(=O)n1Cc1cccs1)Nc1ccccc1F | 5% (inactive)
21 | Cc1cccc(-n2c(N)c(C(=O)N3CCN(C)CC3)sc2=S)c1 | 78.2% (active)
22 | CC(C)(C)C(=O)NCCCNc1ccc([N+](=O)[O-])cc1 | 9.07% (inactive)
23 | Cc1[nH]c2ccccc2c1C(=O)C(C)Sc1nnc(C2CC2)o1 (configuration not stated) | 2.13% (inactive)
24 | Cc1cc(C(=O)OCC(=O)c2c(N)n(C)c(=O)n(C)c2=O)c(C)o1 | -0.81% (inactive)
25 | CC(C)N1CCCCC(NC(=O)c2ccc3ccccc3c2)C1=O (configuration not stated) | 1.16% (inactive)
26 | O=C(OC12CCCN(C1)/C(=C/c1ccccc1)C2)c1ccco1 (configuration not stated) | -3.75% (inactive)
27 | COC(=O)C1CN(CC(C)C)CCS(=O)(=O)N1Cc1ccc(C)cc1 (configuration not stated) | 6.76% (inactive)
28 | COC(=O)[C@]12C[C@H](CC(=O)N3CCOCC3)C(=O)N(Cc3ccc(Cl)cc3Cl)C1=C[C@H](COCc1ccccc1)O[C@@H]2C | 2.19% (inactive)
29 | O=C(Nc1cc(S(=O)(=O)N2CCOCC2)ccc1OCC(F)(F)F)c1ccc(N2CCCC2=O)cc1 | -0.65% (inactive)
30 | O=C(NC1CCCCN(Cc2ccc(Cl)cc2)C1=O)c1ccc(Br)cc1 (configuration not stated) | -6.45% (inactive)
31 | COc1ccc(Nc2nc(-c3cccnc3)nc3ccccc23)cn1 | 25.2% (active)
32 | CC(C)OC(=O)c1sc2nc3c(cc2c1N)C(=O)CCC3 | 0.71% (inactive)
33 | COC(=O)c1cccc(Cn2ccc3ccc(-c4ccc5ccn(C(=O)C6CCCCC6)c5c4)cc32)c1 | 3.39% (inactive)
34 | N=c1c2c3c(sc2nc2n1CCCCC2)CCCC3 | -1.83% (inactive)
35 | Cc1ccc2c(NC(=O)C3CC3)cccc2n1 | -1.46% (inactive)
36 | O=C(CSc1nnc(-c2ccccn2)n1-c1ccc(Cl)cc1)Nc1ccccc1-c1ccccc1 | 0.72% (inactive)
37 | Cc1cc(NS(=O)(=O)c2ccc(NC(=S)NC(=O)c3ccc(F)cc3Cl)cc2)no1 | -2.11% (inactive)
38 | O=C(CSc1nc2sc3c(c2c(=O)n1-c1ccccc1)CCCC3)NN=Cc1ccc(OCc2ccccc2)cc1 | 0.97% (inactive)

Row | SMILES | inhibition
39 | c1ccc(C2CNCc3c2ccc2ccccc32)cc1 (configuration not stated) | 2.21% (inactive)
40 | Cc1nc2sc(C(c3ccco3)N3CCOCC3)c(O)n2n1 (configuration not stated) | 49.8% (active)
41 | CCOC(=O)[C@]12CCCCC/C=C\1N(Cc1ccc(OC)cc1)C(=O)[C@H]2CC(=O)NCCCN1CCCC1=O | 0.39% (inactive)
42 | CCC(=O)N(Cc1cc2ccccc2[nH]c1=O)c1ccc(OC)cc1 | 1.11% (inactive)
43 | CC(C)[C@@H](NC(=O)OC(C)(C)C)C(=O)NCC1CCC(C(=O)N[C@@H](Cc2ccccc2)C(=O)O)CC1 (some centres not stated) | 2.79% (inactive)
44 | O=C(NC(Cc1ccccc1)C(=O)O)/C(=C\c1ccccc1)NC(=O)c1ccco1 (configuration not stated) | -0.14% (inactive)
45 | O=C(CC1CCCCC1)NCc1ccco1 | -1.65% (inactive)
46 | Cc1ccccc1CN1C[C@@H]2C[C@@H](c3cn(C)nc3-c3ccccc3)N3CCC[C@@]23C1=O | 67.8% (active)
47 | CC(=O)NC1=NC(=O)CS1 | 71.7% (active)
48 | COC(=O)C1(CCSC)NC(c2ccc(OC)cc2OC)C2C(=O)N(c3cccc(C(C)=O)c3)C(=O)C21 (configuration not stated) | -3.15% (inactive)
49 | CCOC(=O)C1CCN(C(=O)C(C)(C)NC(=O)Nc2ccccc2Cl)CC1 | -1.31% (inactive)
50 | COC(=O)[C@@]12CCCCC3=C1N(CCC3)C(=O)[C@H]2CC(=O)NCc1cccc2ccccc12 | 0.96% (inactive)
51 | C=CC1=C(C(=O)O)N2C(=O)[C@@H](NC(=O)/C(=N\OCC(=O)O)c3csc(N)n3)[C@H]2SC1 | 23.7% (active)
52 | O=C(NCc1ccc(F)cc1F)[C@@H]1CCCN1C(=O)[C@@H]1CCCN1C(=O)c1cccc(Cl)c1 | -3.37% (inactive)
53 | O=C(NCCCN1CCN(c2ccc(F)cc2)CC1)Nc1ccc([N+](=O)[O-])cc1 | -0.66% (inactive)
54 | Cc1cc2c(c(=O)n1Cc1ccco1)C(c1ccccc1)C(C#N)=C(N)O2 (configuration not stated) | 36.6% (active)
55 | COc1ccc(Cl)cc1C=CC=NNC(=O)c1ccncc1 | -0.1% (inactive)
56 | Cc1nc2ccc(C(=O)N3CCN(C(=O)C(C)(C)C)CC3)cc2n1C1CCCC1 | -5.06% (inactive)
57 | O=C(O)c1ccc(/C=C2\SC(=S)N(NC(=O)c3ccc(Br)cc3)C2=O)cc1 | 30.2% (active)
